Where “and” joins values, the source holds several entries; their conditions need not be identical. Equal values may be shown once. Results filed as inconclusive are left out. Calls of active or inactive are those of the source. Unless noted, calls follow the shape of the dose curve; as a rule, active = well fitted curve in the direction sought with a large enough effect; inconclusive = small, poorly fitted or top-dose-only effect, or another doubt; inactive = no such curve, though single readings can be large; an effect the other way counts as inactive or inconclusive.

Test [1] has as its target Catechol O-methyltransferase (Homo sapiens) (UniProt P21964). Kind of test: Confirmatory Screen for Target Class Profiling of Small Molecule Inhibitors of Methyltransferases (AID 1745852; calls by dose curve; also: potency is read from the fitted curve at half-maximal effect; as to activity change, negative = inhibition: % is scaled to controls: 0 for no effect and ±100 for the full control effect). To be noted: MTase-Glo luminescence, SAH detection, recombinant enzyme; measured here: COMT max response; stronger effect = lower value.
Test [2] deals with Guanidinoacetate N-methyltransferase (Homo sapiens) (UniProt Q14353). The test is described as above. To be noted: MTase-Glo luminescence, SAH detection, recombinant enzyme; activity change, negative = inhibition: at 57.3 µM (top of the series) unless noted; series mostly up to 57.3 µM.
Test [3] deals with Nicotinamide N-methyltransferase (Homo sapiens) (UniProt P40261). The description is as above. To be noted: MTase-Glo luminescence, SAH detection, recombinant enzyme; measured here: NNMT max response; stronger effect = lower value.
Test [4] deals with Phenylethanolamine N-methyltransferase (Homo sapiens) (UniProt P11086). The description is as above. The settings on record: MTase-Glo luminescence, SAH detection, recombinant enzyme; measured here: PNMT max response; stronger effect = lower value.
Test [5] has as its target Glutathione peroxidase 1 (Homo sapiens) (UniProt P07203). Kind of test: Primary qHTS Assay for Inhibitors of Recombinant Selenoprotein Glutathione Peroxidase 1 (GPX1) (AID 1845191). Also: nearly all actives have a fitted effect of over 65% in size. As to activity, negative = inhibition: % is scaled to controls: 0 for no effect and ±100 for the full control effect. The settings on record: recombinant GPX1, GR-coupled NADPH fluorescence, 15 min; series mostly up to 48.8 µM. The procedure, abridged:
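GR-coupled assay: compounds preincubated 30 min at room temperature with GPX1, then reaction started with CHP; final 10 nM GPX1, 1 mM GSH, 0.5 mM CHP, 0.5 mM NADPH, 100 nM GR, 0.01% BSA, pH 7.5 Tris buffer. NADPH fluorescence (340/450 nm) read at 0 and 15 min.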
A general note: qHTS replaces the single test concentration by a dilution series.

The target of test [6] is Phospholipid hydroperoxide glutathione peroxidase GPX4 (Homo sapiens) (UniProt P36969). Kind of test: Primary qHTS Assay for Inhibitors of Recombinant Selenoprotein Glutathione Peroxidase 4 (GPX4) (AID 1845192). Also: nearly all actives have a fitted effect of over 65% in size. As to activity change, negative = inhibition: % is scaled to controls: 0 for no effect and ±100 for the full control effect. The settings on record: recombinant GPX4, GR-coupled NADPH fluorescence, 15 min; series mostly up to 50 µM. Put shortly:
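GR-coupled assay: recombinant GPX4 preincubated 30 min with compound at room temperature; final 200 nM GPX4, 1 mM GSH, 0.5 mM cumene hydroperoxide, 0.5 mM NADPH, 100 nM GR, 0.01% BSA, pH 7.5 Tris. NADPH fluorescence (340/450 nm) read at 0 and 15 min.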

Test [7] has as its target Luciferin 4-monooxygenase (Photinus pyralis) (UniProt P08659). Kind of test: Primary firefly luciferase (FLuc) qHTS assay for identification of artifact compounds. (AID 1845220). Also: nearly all actives have a fitted effect of over 60% in size.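 As to activity change, negative = inhibition: plate controls were DMSO vehicle for no effect and no enzyme for full effect.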 To be noted: purified firefly luciferase, luminescence, 5 min; series mostly up to 54.1 µM. The procedure, abridged: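 D-luciferin and ATP (10 uM each, final) in Tris acetate buffer pH 7.6 were incubated with compounds for 15 min at room temperature. The reaction was started with 10 nM Photinus pyralis luciferase and luminescence read after 5 min. Percent inhibition was fitted to a 4-parameter Hill equation.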

The nature of test [8]: Primary fluorescence-based thiol-reactive (MSTI) qHTS assay for identification of artifact compounds. (AID 1845221). Also: nearly all actives have a fitted effect of over 65% in size. Also: potency is read from the fitted curve at half-maximal effect.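 As to activity change, negative = thiol reactive: thiol-reactive compounds lower the probe fluorescence signal.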 To be noted: MSTI thiol-reactivity probe, 1 h; series mostly up to 53.8 µM. Put shortly:
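A multi-concentration qHTS design tested compounds against 4 uM MSTI, pH 7.4 phosphate-buffered saline. Plates were protected from light for 1 h at room temperature before imaging fluorescence.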

The test system of test [9] is Nanoluciferase (engineered Oplophorus gracilirostris luciferase). Kind of test: Primary Nanoluciferase (NLuc) qHTS assay for identification of artifact compounds. (AID 1845222).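 Also: 0% = DMSO and -100% = no enzyme.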 The settings on record: NLuc-conditioned medium, Nano-Glo luminescence, 5 min; series mostly up to 54.1 µM. The procedure, abridged: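 Diluted conditioned medium from NLuc-expressing S16 cells treated with compounds for 15 min at room temperature, then Nano-Glo substrate added; luminescence read after 5 min. Percent inhibition versus no-enzyme and DMSO controls fitted to 4-parameter Hill equation.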

Test [10] is described as follows: Primary redox qHTS assay for identification of artifact compounds. (AID 1845223).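 Also: 0% = DMSO and 100% = reference compound.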 The settings on record: Amplex Red/HRP redox cycling with DTT, fluorescence; series mostly up to 53.8 µM. Put shortly: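 Amplex Red (25 uM) and HRP (250 mU/mL) in HBSS, with compounds for 15 min, then 250 uM DTT for 30 min, room temperature, dark. Fluorescence 525/598 nm read; normalized to DMSO and 10 uM DA3003; Hill fit.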

Test [11] concerns the target Rap guanine nucleotide exchange factor 4 (Homo sapiens) (UniProt Q8WZA2). Kind of test: Confirmatory qHTS for agonist of cAMP-regulated guanine nucleotide exchange factor 4 (EPAC2) (AID 1645884).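 Also: nucleotide exchange releases bodipy-GDP from Rap1 and this lowers its fluorescence; % is scaled to controls: 0 for no effect and ±100 for the full control effect; nearly all actives have a fitted effect of over 65% in size.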 The settings on record: EPAC2 GEF activity, Rap1B-BODIPY-GDP fluorescence, percent relative to cAMP agonist control; series mostly up to 154 µM.
Test [12] has the same target. Kind of test: Confirmatory qHTS for antagonist of cAMP-regulated guanine nucleotide exchange factor 4 (EPAC2) (AID 1645885). Also: nearly all actives have a fitted effect of over 25% in size. Also: potency is read from the fitted curve at half-maximal effect. To be noted: EPAC2 Rap1B-BODIPY-GDP exchange fluorescence, biochemical; series mostly up to 114 µM.
The target of test [13] is Rap guanine nucleotide exchange factor 3 (Homo sapiens) (UniProt O95398). Put plainly: Counterscreen qHTS for antagonist of cAMP-regulated guanine nucleotide exchange factor 3 (EPAC1) (AID 1645888).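 Also: fluorescence loss as bound BODIPY-GDP is released from Rap1B; % of control where 0% means no effect.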 The settings on record: Rap1B-BODIPY-GDP nucleotide exchange, fluorescence; series mostly up to 154 µM. Put shortly: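 Rap1B–BODIPY-GDP (250 nM) with 50 uM GDP; compounds pin-transferred to 9.74 nM–152 uM final (activator) or from 7.32 nM upwards (inhibitor). Fluorescence Ex/Em 480/540 nm read at 5 and 30 min, then after adding cAMP or buffer, at room temperature.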
Background: The purpose of a counterscreen is to sort out artefacts and off-target activity.

Chain of Rap guanine nucleotide exchange factor 4 (Homo sapiens) (Q8WZA2 whole entry, looked up): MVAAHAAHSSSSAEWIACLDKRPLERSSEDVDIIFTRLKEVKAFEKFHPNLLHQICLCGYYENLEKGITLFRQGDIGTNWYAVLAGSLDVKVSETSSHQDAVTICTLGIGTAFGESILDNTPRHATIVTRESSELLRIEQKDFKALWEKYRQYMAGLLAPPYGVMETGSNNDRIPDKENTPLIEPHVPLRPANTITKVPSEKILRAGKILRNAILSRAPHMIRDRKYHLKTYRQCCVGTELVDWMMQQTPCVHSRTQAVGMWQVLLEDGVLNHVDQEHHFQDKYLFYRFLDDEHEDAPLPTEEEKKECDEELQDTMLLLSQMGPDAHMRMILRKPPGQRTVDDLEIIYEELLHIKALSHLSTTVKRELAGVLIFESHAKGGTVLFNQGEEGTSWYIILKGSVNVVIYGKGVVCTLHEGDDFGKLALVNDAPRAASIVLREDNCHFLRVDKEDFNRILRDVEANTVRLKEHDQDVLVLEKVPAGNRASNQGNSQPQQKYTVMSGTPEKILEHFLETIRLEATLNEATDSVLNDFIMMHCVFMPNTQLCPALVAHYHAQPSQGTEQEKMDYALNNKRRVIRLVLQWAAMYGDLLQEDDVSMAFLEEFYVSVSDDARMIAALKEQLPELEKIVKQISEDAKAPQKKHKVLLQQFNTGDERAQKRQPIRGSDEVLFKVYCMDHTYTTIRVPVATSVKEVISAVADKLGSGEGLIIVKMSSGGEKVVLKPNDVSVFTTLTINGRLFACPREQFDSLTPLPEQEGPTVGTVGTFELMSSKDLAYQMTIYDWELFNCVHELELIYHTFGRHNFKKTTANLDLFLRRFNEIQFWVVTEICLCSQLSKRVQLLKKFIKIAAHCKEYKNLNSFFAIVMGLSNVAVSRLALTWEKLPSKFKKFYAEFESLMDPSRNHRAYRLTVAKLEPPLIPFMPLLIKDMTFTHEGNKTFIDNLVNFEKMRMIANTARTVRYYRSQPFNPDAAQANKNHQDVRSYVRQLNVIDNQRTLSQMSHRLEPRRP
Chain of Catechol O-methyltransferase (Homo sapiens) (P21964 whole entry, looked up): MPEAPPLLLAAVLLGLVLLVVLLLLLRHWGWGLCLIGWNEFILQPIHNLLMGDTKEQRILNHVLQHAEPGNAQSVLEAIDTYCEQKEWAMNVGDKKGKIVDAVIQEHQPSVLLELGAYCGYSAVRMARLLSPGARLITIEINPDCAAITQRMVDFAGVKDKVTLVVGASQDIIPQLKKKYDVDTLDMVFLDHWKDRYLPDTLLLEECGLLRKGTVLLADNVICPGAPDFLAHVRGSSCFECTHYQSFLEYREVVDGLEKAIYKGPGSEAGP
Chain of Phospholipid hydroperoxide glutathione peroxidase GPX4 (Homo sapiens) (P36969 whole entry, looked up): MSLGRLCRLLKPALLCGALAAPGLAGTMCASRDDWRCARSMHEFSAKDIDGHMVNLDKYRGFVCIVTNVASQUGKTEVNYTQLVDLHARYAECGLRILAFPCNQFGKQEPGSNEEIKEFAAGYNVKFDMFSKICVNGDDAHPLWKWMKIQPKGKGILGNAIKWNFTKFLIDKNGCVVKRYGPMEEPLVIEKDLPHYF
Chain of Nicotinamide N-methyltransferase (Homo sapiens) (P40261 whole entry, looked up): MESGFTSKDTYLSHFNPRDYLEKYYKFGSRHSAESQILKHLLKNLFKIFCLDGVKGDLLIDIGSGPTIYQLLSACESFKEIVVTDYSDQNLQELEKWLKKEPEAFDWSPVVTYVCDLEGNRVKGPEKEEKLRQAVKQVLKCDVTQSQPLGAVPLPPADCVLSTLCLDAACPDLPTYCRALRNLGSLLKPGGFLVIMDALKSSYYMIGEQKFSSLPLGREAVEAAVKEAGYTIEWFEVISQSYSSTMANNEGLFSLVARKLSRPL
Chain of Phenylethanolamine N-methyltransferase (Homo sapiens) (P11086 whole entry, looked up): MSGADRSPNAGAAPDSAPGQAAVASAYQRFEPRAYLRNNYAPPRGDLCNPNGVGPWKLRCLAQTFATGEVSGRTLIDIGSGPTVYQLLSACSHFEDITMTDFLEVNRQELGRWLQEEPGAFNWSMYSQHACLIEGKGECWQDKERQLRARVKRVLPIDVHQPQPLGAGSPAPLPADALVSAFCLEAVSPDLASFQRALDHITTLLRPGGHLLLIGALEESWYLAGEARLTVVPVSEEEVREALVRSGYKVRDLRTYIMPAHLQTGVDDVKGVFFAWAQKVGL
Chain of Glutathione peroxidase 1 (Homo sapiens) (P07203 whole entry, looked up): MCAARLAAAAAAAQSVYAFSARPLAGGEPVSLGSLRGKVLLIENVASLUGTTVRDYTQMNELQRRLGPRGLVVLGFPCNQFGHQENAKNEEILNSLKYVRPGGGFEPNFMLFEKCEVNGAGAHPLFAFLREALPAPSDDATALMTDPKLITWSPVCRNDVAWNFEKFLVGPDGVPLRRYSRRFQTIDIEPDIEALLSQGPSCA
Chain of Rap guanine nucleotide exchange factor 3 (Homo sapiens) (O95398 whole entry, looked up): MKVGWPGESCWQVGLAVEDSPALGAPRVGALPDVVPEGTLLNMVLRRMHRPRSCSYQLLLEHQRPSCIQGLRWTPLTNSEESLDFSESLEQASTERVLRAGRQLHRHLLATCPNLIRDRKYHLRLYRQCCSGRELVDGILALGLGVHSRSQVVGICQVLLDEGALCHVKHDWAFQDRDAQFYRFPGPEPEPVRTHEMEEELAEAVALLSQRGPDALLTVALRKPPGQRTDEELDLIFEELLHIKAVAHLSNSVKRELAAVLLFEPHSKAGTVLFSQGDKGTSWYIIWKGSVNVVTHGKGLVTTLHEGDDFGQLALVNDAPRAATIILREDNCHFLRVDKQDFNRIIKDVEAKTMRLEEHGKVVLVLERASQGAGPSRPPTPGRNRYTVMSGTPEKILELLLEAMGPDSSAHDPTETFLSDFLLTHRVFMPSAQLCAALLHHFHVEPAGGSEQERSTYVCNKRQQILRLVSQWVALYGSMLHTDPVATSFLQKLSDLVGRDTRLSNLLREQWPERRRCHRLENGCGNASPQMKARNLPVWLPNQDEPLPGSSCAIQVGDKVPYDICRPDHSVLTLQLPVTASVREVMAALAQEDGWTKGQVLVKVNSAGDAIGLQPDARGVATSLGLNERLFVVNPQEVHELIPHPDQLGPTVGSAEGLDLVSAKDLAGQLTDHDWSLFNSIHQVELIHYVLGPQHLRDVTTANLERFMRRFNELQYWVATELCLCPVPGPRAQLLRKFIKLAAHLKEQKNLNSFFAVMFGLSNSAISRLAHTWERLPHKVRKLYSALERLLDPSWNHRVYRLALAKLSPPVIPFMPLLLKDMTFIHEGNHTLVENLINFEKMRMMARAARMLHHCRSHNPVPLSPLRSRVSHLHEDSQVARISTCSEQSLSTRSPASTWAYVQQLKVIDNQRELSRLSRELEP

Turning to `OC[C@H]1O[C@@H](Oc2ccc(O)c3cccc(O)c23)[C@H](O)[C@@H](O)[C@@H]1O`, the figures for the activity in test [1], in test [3] and in test [4] were -82.3%, -18.4% and -70.9%, respectively. For the same molecule, the figures for the Potency in test [2] and in [8] were 16.8 µM (active) and 0.927 µM (active), respectively. In addition, the Potency result in test [5], in test [6] and in test [7] was “inactive” throughout.

Take `CNC1CCN(C(Cc2cccc(-c3ccncc3)c2)C(=O)c2sc3c(F)ccc(F)c3c2Cl)CC1` (stereo not drawn): the activity in [1] is -12.3%; in test [3], -78%; in test [4], -11.9%. Moreover, the Potency in test [2] is 48.2 µM (active).

On to `CC1=CC(=O)CC(C)(C)C1(O)CCC(C)O` (stereo not drawn), for which the activity in test [1] was -75.7%; in [3], 0%; in [4], 4.65%. In addition, the activity change, negative = inhibition in test [2] stood at 2.94%. The Potency result in [5], in test [6], in test [7], in [9] and in [10] was “inactive” in each case.

For the molecule `CC(C)(C)NC(=O)[C@@H]1C[C@@H]2CCCC[C@@H]2CN1C[C@@H](O)[C@H](Cc1ccccc1)NC(=O)[C@H](CC(N)=O)NC(=O)c1ccc2ccccc2n1`, the outcome in test [11] and in test [13] was “inactive” in each case. The Potency result in [12] is “inactive”.

Consider `COC(=O)C1=COC(OC2OC(CO)C(O)C(O)C2O)C2C1CC(OC(=O)C(O)CC(=O)O)C2C` (stereo not drawn), for which the activity in test [1] is -63.4%; in [3], 1.84%; in test [4], 1.07%. Besides, the activity change, negative = inhibition in test [2] was 1.08% [at 29.8 µM]. In addition, the Potency result in test [5], in [6], in test [7], in [9] and in test [10] was “inactive” in each case. For the same molecule, the Potency in [8] is 13 µM (active).

Regarding `C[C@@H]1O[C@@H](O[C@H]2[C@H](OC(=O)C34CCC(C)(C)CC3C3=CCC5C6(C)CC(O)C(O[C@@H]7O[C@H](CO)[C@@H](O)[C@H](O)[C@H]7O)C(C)(C(=O)O)C6CCC5(C)C3(CO)CC4)O[C@H](C)[C@H](O)[C@@H]2O)[C@H](O)[C@H](O)[C@H]1O[C@@H]1OC[C@@H](O)[C@H](O)[C@H]1O` (stereo partly drawn), the activity was -46% in test [1], -3.41% in test [3] and -2.81% in test [4]. Further, in test [2], the activity change, negative = inhibition is -4.58% [at 19.1 µM]. The Potency result in [5] and in test [6] was “inactive” each time. Further, the outcome in test [7] was “inactive [at 11.6 µM]”. The activity change, negative = thiol reactive in [8] was 89.3% [at 11.5 µM] (inactive). In addition, the activity, negative = inhibition in test [9] is 2.8% [at 11.6 µM] (inactive). Further, in [10], the redox activity (% of DA3003) is 9.03% [at 11.5 µM] (inactive).

`CCCCC(CC)COC(=O)CC(C(=O)OCC(CC)CCCC)S(=O)(=O)O` (stereo not drawn): the outcome in test [11] is “inactive”. Further, the Potency in [12] is 39.3 µM (active) and 31.2 µM (active). In addition, in test [5], the Potency entry was “inactive”.

As for `COc1ccc(/C=C/C(=O)O[C@@H]2[C@@H](OC(C)=O)[C@@H](OC(C)=O)[C@H](O[C@H]3[C@@H]4C=CO[C@@H](O[C@@H]5O[C@H](CO)[C@@H](O)[C@H](O)[C@H]5O)[C@@H]4[C@@]4(CO)O[C@@H]34)O[C@H]2C)cc1O`, the figures for the activity in test [1], in test [3] and in test [4] were -68.6%, -11.7% and -9.65%, respectively. The activity change, negative = inhibition in test [2] was -5.06% [at 19.1 µM]. Further, the Potency entry in test [5], in test [6] and in test [7] was “inactive” in each case.

In the case of `CC1CC(=O)C2=C(O1)OC1(C)CCC3C(C)(C)C=CC(=O)C3(C)C1C2` (stereo not drawn), the activity is -45.9% in test [1], -84.9% in [3] and -3% in test [4]. In test [2], the activity change, negative = inhibition was -4.08%. Moreover, the Potency result in test [5], in test [6], in test [7] and in test [9] was “inactive” throughout. For the same molecule, the Potency in test [8] was 7.36 µM (active).

(Values after PubChem BioAssay (NCATS).)
